{"source": "PubChem BioAssay AID1851", "about": "(National Center for Advancing Translational Sciences (NCATS), 2009)", "note": "About 5,700 (36%) of roughly 16,000 compounds were called active. Roughly 24% stayed inconclusive and do not appear here. Calls follow the shape of the dose curve; as a rule, active = well fitted curve in the direction sought with a large enough effect; inconclusive = small, poorly fitted or top-dose-only effect, or effect the other way; inactive = no such curve, though single readings can be large or run the other way. The list shows a part of the results. % is scaled to controls: 0 for no effect and ±100 for the full control effect."}
{"target": "Cytochrome P450 1A2 (Homo sapiens) (UniProt P05177)", "sequence (P05177 whole entry, looked up)": "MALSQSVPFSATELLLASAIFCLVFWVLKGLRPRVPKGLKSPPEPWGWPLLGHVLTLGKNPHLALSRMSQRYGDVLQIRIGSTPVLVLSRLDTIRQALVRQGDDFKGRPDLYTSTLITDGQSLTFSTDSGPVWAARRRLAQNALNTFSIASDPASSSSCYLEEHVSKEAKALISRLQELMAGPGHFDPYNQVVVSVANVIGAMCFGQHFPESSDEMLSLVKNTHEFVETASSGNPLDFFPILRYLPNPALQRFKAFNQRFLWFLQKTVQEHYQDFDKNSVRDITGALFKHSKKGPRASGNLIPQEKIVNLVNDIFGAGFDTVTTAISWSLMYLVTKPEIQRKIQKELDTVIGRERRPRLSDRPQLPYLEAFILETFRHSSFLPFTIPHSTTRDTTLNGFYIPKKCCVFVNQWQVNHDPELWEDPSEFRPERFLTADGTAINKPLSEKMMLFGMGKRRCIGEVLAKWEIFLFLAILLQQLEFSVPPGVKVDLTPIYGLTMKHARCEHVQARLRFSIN", "assay": "Cytochrome panel assay with activity outcomes", "conditions": "recombinant CYP, pro-luciferin dealkylation, luminescence, p450-cyp1a2; series mostly up to 57.1 µM"}
{"smiles": "COCCOC(=O)C1=C(C)NC(=O)N(C(C)=O)C1c1ccc(Cl)cc1", "note": "(configuration not stated)", "AC50": "inactive"}
{"smiles": "CC(=O)O[C@]1(C(C)=O)CC[C@@H]2[C@@H]3C=C(C)C4=CC(=O)CC[C@@]4(C)[C@H]3CC[C@]21C", "AC50": "inactive"}
{"smiles": "N[C@@](CC(=O)O)(Cc1ccccc1)C(=O)O", "activity, negative = inhibition": "-13.4% [at 2.29 µM] (inactive)"}
{"smiles": "CN1CCCCC1=NCCCn1cnc2c1c(=O)n(C)c(=O)n2C", "AC50": "inactive"}
{"smiles": "CN(C)C(=O)c1ccc(-c2nccc(NCc3cccnc3)n2)cc1", "AC50": "15.8 µM (active)"}
{"smiles": "COc1cc2nc(N(C)CCCNC(=O)[C@@H]3CCCO3)nc(N)c2cc1OC", "activity, negative = inhibition": "-14% [at 25.6 µM] (inactive)"}
{"smiles": "CC[C@H](C)C(=O)O[C@@H]1C[C@H](C)C=C2C=C[C@H](C)[C@@H](CC[C@H]3C[C@@H](O)CC(=O)O3)[C@H]21", "AC50": "inactive"}
{"smiles": "Cc1nn(C(=O)c2ccco2)c(C)c1Sc1ccccc1", "AC50": "15.8 µM (active)"}
{"smiles": "COc1ccc2c(c1OC)C(=O)OC2[C@H]1c2c(cc3c(c2OC)OCO3)CCN1C", "note": "(some centres not stated)", "AC50": "inactive"}
{"smiles": "COC(=O)[C@@H]1C[C@H]1[C@@H](NC(=O)c1cc(C)nn1C)c1ccccc1", "AC50": "15.8 µM (active)"}
{"smiles": "CCO/C(C)=N/n1c2nc3ccccc3nc2c2c(=O)n(CC(C)C)c(C)nc21", "AC50": "inactive"}
{"smiles": "CCn1c(SCC(=O)N2CCN(S(=O)(=O)c3ccccc3)CC2)nnc1-c1cccs1", "AC50": "inactive"}
{"smiles": "Cc1ccc2nc(-c3ccccc3)cc(C(=O)NCCCn3ccnc3)c2c1", "AC50": "2.82 µM (active)"}
{"smiles": "CC[C@]1(O)C[C@@H]2CN(CCc3c([nH]c4ccccc34)[C@](C(=O)OC)(c3cc4c(cc3OC)N(C)[C@H]3[C@](O)(C(=O)OC)[C@@H](C(=O)OC)[C@@]5(CC)C=CCN6CC[C@@]43[C@@H]65)C2)C1", "AC50": "inactive"}
{"smiles": "COc1ccc(C=Nc2c(O)ccc3ccccc23)cc1OC", "AC50": "0.251 µM (active)"}
{"smiles": "CC(C)(CO)Cc1cc(C(C)(C)C)c(O)c(C(C)(C)C)c1", "AC50": "25.1 µM (active)"}
{"smiles": "CCn1c(SCc2ccc(Cl)cc2Cl)nc2nc3c(cc2c1=O)CCCC3", "AC50": "3.55 µM (active)"}
{"smiles": "COC(=O)N1CCC2(CCCN(Cc3cc(C(F)(F)F)cc(C(F)(F)F)c3)C2)CC1", "AC50": "inactive"}
{"smiles": "CC(C)(C)c1cc2cccnc2n1Cc1ccccc1", "AC50": "14.1 µM (active)"}
{"smiles": "CCOc1ccc(C(F)(F)F)cc1NC(C)=O", "AC50": "0.1 µM (active)"}
{"smiles": "CCc1c(C(=O)NCc2ccc3c(c2)OCO3)[nH]c(C)c1C(C)=O", "AC50": "3.16 µM (active)"}
{"smiles": "CCc1cccc2c(C=C(C#N)C#N)cn(CC(=O)N3CCCCC3)c12", "AC50": "inactive"}
{"smiles": "CCOc1ccc(NC(=S)N(Cc2ccc(N(C)C)cc2)Cc2ccco2)cc1", "AC50": "1.26 µM (active)"}
{"smiles": "COc1cc(=O)n2c(n1)SCCC2", "AC50": "inactive"}
{"smiles": "Oc1c(Br)cc(CN(Cc2cc(Br)c(O)c(Br)c2)C2CCCCC2)cc1Br", "activity, negative = inhibition": "-5.68% [at 2.29 µM] (inactive)"}
{"smiles": "c1ccc(-c2nc(-c3cccs3)[nH]c2-c2ccccc2)cc1", "AC50": "1 µM (active)"}
{"smiles": "CS(=O)(=O)N1CCC2(CC1)CN(c1ncccn1)C2", "AC50": "inactive"}
{"smiles": "COc1ccc(N2C(=O)CSC2c2cccc(F)c2)c(OC)c1", "note": "(configuration not stated)", "AC50": "inactive"}
{"smiles": "O=C1Nc2ccc([N+](=O)[O-])cc2C1(O)N1CCCCCC1", "note": "(configuration not stated)", "AC50": "inactive"}
{"smiles": "CCc1cccc(CC)c1NC(=O)CN(CC(=O)O)CC(=O)O", "AC50": "inactive"}
{"smiles": "NC(=O)NCc1ccc(Cl)cc1", "AC50": "inactive"}
{"smiles": "O=C(N/N=C/c1ccc(O)cc1)c1ccc(COc2cc(Cl)ccc2Cl)o1", "AC50": "4.47 µM (active)"}
{"smiles": "Cc1cc(C)nc(Nc2ncc(O)n2-c2ccccc2)n1", "AC50": "2.82 µM (active)"}
{"smiles": "C[C@@H]1C[C@@H]2[C@H]3CCC4=CC(=O)C=C[C@]4(C)[C@]3(F)[C@@H](O)C[C@@]2(C)[C@@]1(O)C(=O)CO", "AC50": "inactive"}
{"smiles": "Cc1ccc(S(=O)(=O)N[C@@H](CCc2ccccc2)CC(=O)C(C)(C)C)cc1", "activity, negative = inhibition": "2.3% [at 11.4 µM] (inactive)"}
{"smiles": "C=CCn1c(SCc2ccc(C(=O)Nc3ccccc3)cc2)nnc1-c1ccccc1", "AC50": "14.1 µM (active)"}
{"smiles": "CS(=O)(=O)Nc1cccc(-c2cncnc2NCc2ccccc2)c1", "AC50": "25.1 µM (active)"}
{"smiles": "Cc1nn(CC(O)COc2ccc3c(c2)CCC3)c(C)c1Br", "note": "(configuration not stated)", "AC50": "12.6 µM (active)"}
{"smiles": "Cn1c(=NC(=O)CCl)sc2ccccc21", "AC50": "2.24 µM (active)"}
{"smiles": "O=C(COc1ccc(-c2ccccc2)cc1)N/N=C/c1ccccc1Br", "AC50": "5.01 µM (active)"}
{"smiles": "Cc1ccc(C)n1NC(=O)c1ccccc1", "AC50": "inactive"}
{"smiles": "CC(=O)OC[C@H]1O[C@@H](O/N=C(\\C)CCN2CCCCc3nc(C)c(C)cc32)[C@H](OC(C)=O)[C@@H](OC(C)=O)[C@H]1OC(C)=O", "activity, negative = inhibition": "-3.61% [at 11.4 µM] (inactive)"}
{"smiles": "COc1ncc2nc(-c3cccs3)c(=O)n(C)c2n1", "AC50": "2 µM (active)"}
{"smiles": "CCCCNc1nc(-c2ccccc2)c(C(=O)OCC)cc1C#N", "AC50": "4.47 µM (active)"}
{"smiles": "Nc1ccc(S(=O)(=O)Nc2nccs2)cc1", "AC50": "inactive"}
{"smiles": "COc1ccccc1-c1cc(NCc2cnc(C)cn2)ncn1", "AC50": "12.6 µM (active)"}
{"smiles": "COCCn1c(Cc2ccccc2)nnc1SCc1nc2ccccc2c(=O)[nH]1", "AC50": "inactive"}
{"smiles": "CCOC(=O)C1=C(O)C(Nc2nccs2)(C(F)(F)F)N=C1C", "note": "(configuration not stated)", "AC50": "inactive"}
{"smiles": "O=C(NN=C1C2CC3CC(C2)CC1C3)c1ccncc1", "AC50": "inactive"}
{"smiles": "CC12CCC(C(=O)Nc3ccccc3Br)(C/C1=N\\O)C2(C)C", "note": "(configuration not stated)", "AC50": "inactive"}
{"smiles": "O=C1NC(O)=NC1(c1ccccc1)c1ccccc1", "AC50": "inactive"}
{"smiles": "COc1ccc(S(=O)(=O)NCc2ccc(C(=O)N3CCN(c4ccccn4)CC3)cc2)cc1", "AC50": "inactive"}
{"smiles": "CC(=O)C[C@H](c1ccc([N+](=O)[O-])cc1)c1c(O)c2ccccc2oc1=O", "activity, negative = inhibition": "-0.353% [at 25.6 µM] (inactive)"}
{"smiles": "C=Cc1c(C)c2cc3nc(cc4[nH]c(cc5nc(cc1[nH]2)C(C)=C5CCC(=O)O)c(CCC(=O)OC)c4C)[C@@]1(C)C3=CC=C(C(=O)OC)[C@H]1C(=O)OC", "note": "(tested in a mixture with another compound)", "AC50": "3.98 µM (active)"}
{"smiles": "COc1ccc2[nH]cc(CCNc3ncncc3-c3ccccc3C(F)(F)F)c2c1", "AC50": "10 µM (active)"}
{"smiles": "Cc1ccc(NC(=S)/C(=C(\\[O-])c2ccc(C)c([N+](=O)[O-])c2)[n+]2ccccc2)cc1C", "AC50": "14.1 µM (active)"}
{"smiles": "O=C(NCc1ccccc1)c1ccc(S(=O)(=O)N2CCCc3ccccc32)cc1", "AC50": "inactive"}
{"smiles": "CN1CCN(c2ccc([N+](=O)[O-])cc2C(=O)N2CCOCC2)CC1", "AC50": "inactive"}
{"smiles": "c1ccc2c(N3CCOCC3)nc(-c3ccoc3)nc2c1", "AC50": "1.26 µM (active)"}
{"smiles": "CCC1CCc2c(c3ccccc3[nH]c2=O)O1", "note": "(configuration not stated)", "AC50": "0.562 µM (active)"}
{"smiles": "CC(C)c1cc(C(F)(F)F)nc(NNc2nc(C(C)C)cc(C(F)(F)F)n2)n1", "activity, negative = inhibition": "-41.5% [at 11.4 µM] (inactive)"}
{"smiles": "Cc1ccc(CNC(=O)C2CC(c3ccccc3[N+](=O)[O-])=NO2)cc1", "note": "(configuration not stated)", "AC50": "5.01 µM (active)"}
